Consider 19 molecules from PubChem BioAssay (EPA / NIEHS).

A short description of assay [1]: ATG_CRE_CIS: Attagene CIS-FACTORIAL HepG2 Assay for human cAMP Responsive Element (CRE) binding protein 3 (AID 2282926). The following applies: HepG2 CRE cis-reporter, Attagene multiplexed mRNA; actives raise or lower the signal. Summed up:
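Cells carrying cis-regulated reporter constructs respond through their own endogenous factors. After 24 h treatment, RNA is reverse-transcribed, amplified, labelled and sized by capillary electrophoresis; up- and down-regulation are both scored against vehicle.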

For assay [2], the target named is CCAAT/enhancer-binding protein beta (Homo sapiens) (UniProt P17676). Kind of assay: ATG_C_EBP_CIS: Attagene CIS-FACTORIAL HepG2 Assay for human CCAAT/Enhancer Binding Protein (C/EBP) beta (AID 2282927). The following applies: HepG2 Attagene cis-factorial transcription factor reporter; actives raise or lower the signal. In a few lines: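 HepG2, transient MRTU transfection, 24 h treatment. RT-PCR plus CE fluorescence; DMSO negative control, bidirectional fit.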

A short description of assay [3]: ATG_CMV_CIS: Attagene CIS-FACTORIAL HepG2 Assay for human CMV (Internal Marker) (AID 2282928).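 Note: endpoint acts as a background internal control marker rather than a target.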 The following applies: HepG2 CMV promoter reporter, transcription factor profiling; actives raise or lower the signal. In a few lines: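 Fluorescence intensity of RT-PCR-derived reporter fragments, resolved by capillary electrophoresis, gives the signal. HepG2 liver cells bearing transfected cis-element reporters were treated 24 h; activity in either direction was fit relative to DMSO-treated controls.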

Assay [4] can be described thus: ATG_DR4_LXR_CIS: Attagene CIS-FACTORIAL HepG2 Assay for human Liver X Receptor (LXR), DR4 submotif (AID 2282929). Particulars: HepG2 Attagene DR4 cis-reporter, mRNA transcription; actives raise or lower the signal. In a few lines:
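Readout: reporter transcript fluorescence after RT-PCR and capillary electrophoresis, fitted bidirectionally against DMSO controls. Human HepG2 liver cells carried transiently transfected multiplexed reporter constructs; endogenous transcription factor activity measured 24 h post-dosing.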

A short description of assay [5]: ATG_AP_1_CIS: Attagene CIS-FACTORIAL HepG2 Assay for human Activator Protein 1 (AP-1) (AID 2282931). Particulars: HepG2 Attagene cis-factorial AP-1 reporter mRNA; actives raise or lower the signal. Summed up:
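Reporter transcripts were measured 24 h after dosing by RT-PCR and capillary electrophoresis of fluorescent fragments. Cells: HepG2 carrying transfected cis-regulated reporter constructs reading endogenous factor activity. Gain or loss fitted against DMSO.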

Assay [6] is described as follows: ATG_AP_2_CIS: Attagene CIS-FACTORIAL HepG2 Assay for human Activator Protein 2 (AP-2) (AID 2282932). Particulars: HepG2 AP-2 cis-reporter, Attagene transcription factor profiling; actives raise or lower the signal. Summed up:
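Liver-derived HepG2 line, cis-reporter system measuring endogenous factors; 24 h dosing; reporter mRNA detected by fluorescent RT-PCR and capillary electrophoresis.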

The nature of assay [7]: ATG_BRE_CIS: Attagene CIS-FACTORIAL HepG2 Assay for human Bone Morphogenetic Protein (BMP) Response Element (BRE) (AID 2282933). The following applies: HepG2 BMP response element reporter, Attagene transcription factor profiling; actives raise or lower the signal. Summed up: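 After a 24 h chemical treatment, transiently transfected HepG2 cells were lysed for RNA; reporter transcripts were quantified by fluorescent RT-PCR and capillary electrophoresis, normalised to DMSO.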

The target in assay [8] is Retinoic acid receptor alpha (Homo sapiens) (UniProt P10276). Description: ATG_DR5_RAR_CIS: Attagene CIS-FACTORIAL HepG2 Assay for human Retinoic Acid Receptor Alpha (RARE), DR5 submotif (AID 2282934).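 For AC50: reporter responds to endogenous RAR alpha beta and gamma in HepG2 not RARA alone.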 Particulars: HepG2 Attagene cis-factorial RARE DR5 reporter, mRNA; actives raise or lower the signal. Summed up: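 After 24 h of chemical exposure, transiently transfected HepG2 cells were lysed for total RNA; the DR5-regulated reporter transcript was quantified via RT-PCR and capillary electrophoresis, with activity fitted bidirectionally against DMSO.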

Assay [9] addresses Transcription factor E2F1 (Homo sapiens) (UniProt Q01094). Kind of assay: ATG_E2F_CIS: Attagene CIS-FACTORIAL HepG2 Assay for human E2F Transcription Factor 1 (AID 2282935). The following applies: HepG2 Attagene cis-reporter, E2F reporter RNA transcripts; actives raise or lower the signal. In a few lines: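 Liver-derived HepG2 cells expressing transfected promoter-driven reporter units received test chemical for 24 hours. Signal gains or losses were fitted bidirectionally against DMSO.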

Assay [10] addresses Aryl hydrocarbon receptor (Homo sapiens) (UniProt P35869). Description: ATG_Ahr_CIS: Attagene CIS-FACTORIAL HepG2 Assay for human Aryl Hydrocarbon Receptor (Ahr) (AID 2282930). The following applies: HepG2 AhR cis-factorial reporter transcription; actives raise or lower the signal. In a few lines: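 Endogenous factor activity is tracked through cis-promoter reporter units transfected into HepG2 cells. Transcript levels at 24 h are read by fluorescent RT-PCR and capillary electrophoresis, with activity in either direction scored relative to DMSO.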

The source made the active and inactive calls. Rule for the calls: active = hit-call score of the fitted dose curve at least 0.9, where 1 is the maximum; inactive = score below 0.9.

CCAAT/enhancer-binding protein beta (Homo sapiens), sequence (P17676 whole entry, looked up): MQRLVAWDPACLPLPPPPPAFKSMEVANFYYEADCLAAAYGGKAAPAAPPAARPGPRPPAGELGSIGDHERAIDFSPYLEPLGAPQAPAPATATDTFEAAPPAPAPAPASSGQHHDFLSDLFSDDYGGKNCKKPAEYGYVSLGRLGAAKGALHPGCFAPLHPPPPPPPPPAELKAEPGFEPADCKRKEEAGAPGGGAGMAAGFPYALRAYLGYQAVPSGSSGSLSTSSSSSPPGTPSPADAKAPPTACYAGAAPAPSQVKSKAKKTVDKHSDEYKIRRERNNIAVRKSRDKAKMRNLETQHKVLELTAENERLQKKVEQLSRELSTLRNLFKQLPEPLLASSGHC
Transcription factor E2F1 (Homo sapiens), sequence (Q01094 whole entry, looked up): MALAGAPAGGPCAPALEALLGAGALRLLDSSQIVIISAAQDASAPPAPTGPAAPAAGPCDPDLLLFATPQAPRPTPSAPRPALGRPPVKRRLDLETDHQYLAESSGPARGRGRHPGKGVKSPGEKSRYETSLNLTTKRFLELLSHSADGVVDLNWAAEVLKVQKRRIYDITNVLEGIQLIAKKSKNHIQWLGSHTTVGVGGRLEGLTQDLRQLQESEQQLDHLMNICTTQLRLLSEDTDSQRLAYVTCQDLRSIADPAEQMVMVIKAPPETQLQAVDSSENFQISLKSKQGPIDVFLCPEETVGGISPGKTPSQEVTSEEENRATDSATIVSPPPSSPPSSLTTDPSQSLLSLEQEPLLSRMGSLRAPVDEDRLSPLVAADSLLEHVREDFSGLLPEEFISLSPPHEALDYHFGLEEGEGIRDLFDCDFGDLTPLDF
Retinoic acid receptor alpha (Homo sapiens), sequence (P10276 whole entry, looked up): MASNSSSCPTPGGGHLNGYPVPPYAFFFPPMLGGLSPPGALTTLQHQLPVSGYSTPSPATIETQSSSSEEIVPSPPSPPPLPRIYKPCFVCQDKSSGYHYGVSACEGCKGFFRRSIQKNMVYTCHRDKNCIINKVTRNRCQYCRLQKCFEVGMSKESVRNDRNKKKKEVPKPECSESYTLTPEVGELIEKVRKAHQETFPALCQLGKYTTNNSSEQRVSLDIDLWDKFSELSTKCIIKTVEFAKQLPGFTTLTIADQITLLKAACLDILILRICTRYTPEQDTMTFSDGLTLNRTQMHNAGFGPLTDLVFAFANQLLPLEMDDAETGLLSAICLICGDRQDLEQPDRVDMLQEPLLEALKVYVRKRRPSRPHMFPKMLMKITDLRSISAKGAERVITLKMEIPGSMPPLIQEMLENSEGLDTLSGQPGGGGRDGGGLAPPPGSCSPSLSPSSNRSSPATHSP
Aryl hydrocarbon receptor (Homo sapiens), sequence (P35869 whole entry, looked up): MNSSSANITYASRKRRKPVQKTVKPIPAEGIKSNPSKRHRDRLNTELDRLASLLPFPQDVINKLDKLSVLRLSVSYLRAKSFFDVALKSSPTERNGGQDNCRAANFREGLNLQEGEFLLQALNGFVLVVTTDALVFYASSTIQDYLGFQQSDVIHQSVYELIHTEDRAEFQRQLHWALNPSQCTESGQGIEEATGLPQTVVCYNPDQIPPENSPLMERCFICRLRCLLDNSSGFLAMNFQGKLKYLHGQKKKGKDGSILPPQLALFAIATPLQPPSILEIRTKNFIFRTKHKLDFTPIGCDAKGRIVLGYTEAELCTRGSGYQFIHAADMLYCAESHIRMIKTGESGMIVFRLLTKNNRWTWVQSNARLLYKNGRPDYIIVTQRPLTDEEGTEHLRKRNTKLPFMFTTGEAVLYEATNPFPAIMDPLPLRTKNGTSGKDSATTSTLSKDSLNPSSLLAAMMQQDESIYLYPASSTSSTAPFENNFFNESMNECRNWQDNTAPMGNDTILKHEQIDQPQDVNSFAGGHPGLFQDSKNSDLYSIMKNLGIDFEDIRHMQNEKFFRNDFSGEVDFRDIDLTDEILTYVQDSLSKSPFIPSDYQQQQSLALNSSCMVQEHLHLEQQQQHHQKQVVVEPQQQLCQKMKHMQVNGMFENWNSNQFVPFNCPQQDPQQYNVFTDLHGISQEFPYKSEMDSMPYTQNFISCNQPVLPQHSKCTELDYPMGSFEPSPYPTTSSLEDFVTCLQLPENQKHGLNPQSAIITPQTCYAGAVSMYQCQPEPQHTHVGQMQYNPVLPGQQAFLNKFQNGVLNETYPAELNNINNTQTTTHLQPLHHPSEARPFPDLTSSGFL

Take `CC(C)N(C(=O)SCC(Cl)=C(Cl)Cl)C(C)C`: the AC50 (commonly the midpoint of the concentration-response curve, whichever way the signal moves) in assay [1] is 15.6 µM (active); in [2], 10.8 µM (active); in assay [8], 29.1 µM (active). Moreover, the result in assay [3], in assay [4], in [5], in assay [6], in assay [7] and in assay [9] was inactive.

On to `Cc1nn(-c2cc(NS(C)(=O)=O)c(Cl)cc2Cl)c(=O)n1C(F)F`, for which the molecule was classed as inactive in [1], in assay [2], in assay [3], in assay [4], in [10] and in assay [5]. Moreover, the call in assay [6], in assay [7] and in [9] was inactive.

On to `CCCCOC(=O)[C@@H](C)Oc1ccc(Oc2ccc(C#N)cc2F)cc1`, for which the molecule was called inactive in [1], in assay [2], in [3], in assay [4], in [10] and in [5]. Besides, the molecule was classed as inactive in [6], in assay [7] and in assay [9].

Consider `CNC(=O)Oc1cccc2c1OC(C)(C)O2`, for which the AC50 in [1] was 50 µM (active); in assay [2], 19.3 µM (active); in assay [3] it was 35.9 µM (active); in assay [5], 61 µM (active); in [7], 42 µM (active). In addition, the result in [4], in [10], in assay [6] and in [9] was inactive.

Turning to `COP(=O)(OC)SCn1c(=O)oc2cc(Cl)cnc21`, the figures for the AC50 in assay [1] and in [4] were 18.1 µM (active) and 10.4 µM (active), respectively. In addition, the result in assay [2], in assay [3], in assay [10], in [5], in assay [6] and in assay [7] was inactive. The result in assay [9] was inactive.

Turning to `C[N+]1(C)CCCCC1`, the call in [1], in assay [2], in assay [3], in assay [4], in assay [10] and in assay [5] was inactive. The result in assay [6], in [7], in assay [8] and in [9] was inactive.

Turning to `COc1cc(OC)nc(Sc2cccc(Cl)c2C(=O)O)n1`, the molecule was classed as inactive in assay [1], in assay [2], in assay [3], in [4], in [5] and in assay [6]. In addition, the molecule was called inactive in [7] and in assay [9].

Consider `Nc1c(Cl)cc([N+](=O)[O-])cc1Cl`, for which the AC50 is 35.1 µM (active) in [1]; 73.8 µM (active) in assay [2]; 50 µM (active) in assay [3]; 75.2 µM (active) in assay [5]; 36.1 µM (active) in [7]. Moreover, the outcome in assay [4], in [10], in assay [6], in assay [8] and in [9] was inactive.

`CC(C)=CC1C(C(=O)OCN2C(=O)C3=C(CCCC3)C2=O)C1(C)C` (stereo unspecified): the AC50 in assay [1] is 38.4 µM (active); in assay [2] it was 10.9 µM (active); in assay [4] it was 73.6 µM (active); in assay [5], 71.2 µM (active); in [7], 50 µM (active). Moreover, the molecule was classed as inactive in [3], in [10], in assay [6] and in assay [9].

As to `CCOP(=S)(OCC)Oc1ccc([N+](=O)[O-])cc1`, the molecule was classed as inactive in assay [1], in assay [3], in assay [4], in assay [6], in assay [7] and in [8]. For the same molecule, in assay [9], the outcome was inactive. Also, the AC50 was 13.5 µM (active) in assay [2], 30.9 µM (active) in assay [10] and 82.6 µM (active) in [5].

For `CSC1=N[C@@](C)(c2ccccc2)C(=O)N1Nc1ccccc1`, the AC50 is 4.24 µM (active) in [1]; 6.21 µM (active) in assay [2]; 50 µM (active) in [10]; 3.2 µM (active) in assay [5]; 5.2 µM (active) in [7]. Further, the outcome in [3], in assay [4], in assay [6] and in assay [9] was inactive.

With `CCOP(=S)(OCC)Oc1cc(C)nc(C(C)C)n1`, the molecule was called inactive in assay [1], in assay [2], in assay [5], in assay [6], in [7] and in [9]. In addition, the AC50 in assay [3] was 29.8 µM (active); in assay [4] it was 50 µM (active); in [10] it was 16.3 µM (active).

For `N#CSCSC#N`, the call in assay [1], in [2], in assay [3], in assay [4], in assay [10] and in assay [5] was inactive. The result in assay [6], in assay [7], in assay [8] and in assay [9] was inactive.

For `CC[C@H](C)[C@H]1O[C@]2(C=C[C@@H]1C)C[C@@H]1C[C@@H](C/C=C(\C)[C@@H](O[C@H]3C[C@H](OC)[C@@H](O[C@H]4C[C@H](OC)[C@@H](NC)[C@H](C)O4)[C@H](C)O3)[C@@H](C)/C=C/C=C3\CO[C@@H]4[C@H](O)C(C)=C[C@@H](C(=O)O1)[C@]34O)O2`, the molecule was called inactive in assay [1], in assay [2], in assay [3], in [4], in assay [10] and in assay [5]. Also, the molecule was classed as inactive in [6], in assay [7] and in [9].

Turning to `CCOC(=O)CC(SP(=O)(OC)OC)C(=O)OCC` (stereo unspecified), the molecule was classed as inactive in [1], in [2], in [3], in [4], in assay [10] and in assay [5]. The outcome in assay [6], in assay [7], in [8] and in assay [9] was inactive.

As to `COP(=O)(NC(C)=O)SC` (stereo unspecified), the molecule was classed as inactive in assay [1], in assay [2], in assay [3], in assay [4], in assay [10] and in assay [5]. Further, the outcome in assay [6], in [7] and in assay [9] was inactive.

With `CCC(=NOC/C=C/Cl)C1=C(O)CC(C2CCOCC2)CC1=O` (stereo unspecified), the outcome in assay [1], in [2], in assay [3], in assay [4], in assay [10] and in assay [5] was inactive. Further, the result in assay [6], in assay [7] and in assay [9] was inactive.

As to `CCc1cccc(CC)c1N(COC)C(=O)CCl`, the AC50 in assay [1] is 3.04 µM (active); in assay [2] it was 3.69 µM (active); in [5], 6.1 µM (active). Moreover, the outcome in [3], in assay [4], in assay [10], in assay [6], in assay [7] and in assay [8] was inactive. For the same molecule, the call in assay [9] was inactive.

`CC(C)[C@H](C(=O)O[C@H](C#N)c1cccc(Oc2ccccc2)c1)c1ccc(Cl)cc1`: the molecule was classed as inactive in assay [1], in assay [2], in [3], in [10], in assay [5] and in assay [6]. Moreover, the result in assay [7] and in assay [9] was inactive. In [4], the AC50 is 13.9 µM (active).
